Activity calls are given as the source filed them.

Here are results for 35 molecules from PubChem BioAssay.

For one experiment, the system named is Wnt5a (protein binding on small-molecule microarray). As to the kind of experiment: small molecules binding Wnt5a protein – biophysical, small-molecule microarray, 635/667 nm fluorescence, primary screen (AID 1142).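 Further: fluorescence read at 667 nm with signal to noise per printed feature.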 The conditions noted are these: 635 nm fluorescence, higher = more signal.
The molecule `COC(=O)[C@@H]1N=C(c2ccc(OCCCO)cc2)O[C@@H]1c1ccccc1CN=[N+]=[N-]` returned a composite z-score of -0.257. With `C=C(COC)C(=O)CC[C@@H](OC(C)=O)c1ccc(OCCO)cc1`, the composite z-score was determined as 0.284. The same measure, in the same setting: in the case of `O=C(NCCO)C1=C[C@H](Oc2ccccc2I)[C@@H](O)[C@H](NCc2ccc(F)cc2)C1` it was 0.273. On to `O=C1O[C@@H](c2ccccc2)[C@@H](c2ccccc2)N2[C@@H](c3ccc(OCCO)cc3)[C@]3(C(=O)Nc4ccc(C#CCCO)cc43)[C@@H](C(=O)Nc3nc4ccccc4s3)[C@H]12`, for which the composite z-score is 0.482. As for `NCCCC[C@@H]1NC(=O)[C@H]2C[C@@H](C(=O)O)[C@@H](c3cccc(OCCO)c3)N2C1=O`, the composite z-score was determined as 0.424. Regarding `COCCOC(=O)N1C(=O)[C@@]2(c3cc(C#CCCO)ccc31)[C@H](C(=O)N1CCc3cc(OC)c(OC)cc3C1)[C@H]1C(=O)O[C@H](c3ccccc3)[C@H](c3ccccc3)N1[C@@H]2c1ccccc1OCCO`, the composite z-score came out at 0.75. As to `COC(=O)[C@@]1(Cc2ccccc2)[C@@H]2[C@@H](CC(=O)[C@H]2CC(=O)C(=O)N(C)C)CN1C(=O)c1ccccc1`, the composite z-score was -0.087. `O=C1O[C@H](c2ccccc2)[C@H](c2ccccc2)N2[C@H]1[C@@H](C(=O)N1CCN(c3ncccn3)CC1)[C@]1(C(=O)Nc3ccccc31)[C@H]2c1ccc(O)cc1` came in with a composite z-score of 0.186. For the molecule `CCOC(=O)C1=CC[C@@H](c2ccccc2Cl)N(S(=O)(=O)c2ccc(C)cc2)[C@H]1c1cccc(OC)c1`, the composite z-score turned out to be 0.142.

Tested on in a further experiment: not listed separately
As to the kind of experiment: ATP-based viability of Huh7 replicon cells – cell-based, CellTiter-Glo luminescence, basal, 48 h, cytotoxicity control for HCV replication inhibitor project, primary screen (AID 1143).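 Further: Huh7 hepatoma cells carrying a hepatitis C replication reporter with no stimulus; test concentration not given here.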 The conditions noted are these: higher = more signal, called active from +8 up or from −8 down.
Turning to `Cc1ccccc1C(O)C1C=CC2C(=O)N(c3ccccc3)C(=O)C2N1Nc1ccccc1F` (centres undefined), the z-score was 0.198 (inactive). Consider `COC(=O)[C@@]1(CCS(=O)(=O)c2ccccc2)N=C(c2ccc(OCCCO)cc2)O[C@H]1c1ccccc1N=[N+]=[N-]`, for which the z-score is -3.08 (inactive). With `C=C(CCCC)C(=O)CC[C@H](OC(=O)c1cccnc1)c1ccc(CO)o1`, the z-score was 0.0536 (inactive). `COCCOC(=O)N1C(=O)[C@@]2(c3cc(C#CC4(O)CCCCCC4)ccc31)[C@H](c1ccc(OCCO)cc1)N1[C@H](c3ccccc3)[C@H](c3ccccc3)OC(=O)[C@H]1[C@@H]2C(N)=O`: the z-score is -4.15 (inactive). As to `CN(C)C(=O)[C@]1(Cc2ccccc2)N=C(c2ccc(OCCCO)cc2)O[C@@H]1c1ccccc1`, the z-score was -3.35 (inactive). In the case of `COc1ccc(C#Cc2ccc3c(c2)[C@]2(C(=O)N3)[C@H](C(=O)Nc3nc4ccccc4s3)[C@H]3C(=O)O[C@H](c4ccccc4)[C@H](c4ccccc4)N3[C@@H]2c2ccc(OCCO)cc2)cc1`, the z-score is -0.974 (inactive). Regarding `CCOC(=O)C[C@H]1[C@H](OC(=O)c2ccc(C(=O)c3ccccc3)cc2)[C@@H](NC(=O)c2ccc3ccccc3c2)c2cc(OCCCO)ccc2N1C(=O)c1ccc2ccccc2n1`, the z-score is 0.311 (inactive). Regarding `CN(C)CCCCNC(=O)[C@H]1C[C@H]2C(=O)N[C@@H](Cc3ccccc3)C(=O)N2[C@H]1c1cccc(OCCO)c1`, the z-score is -0.307 (inactive). With `C=C(CC1([C@@H](NP(=O)(c2ccccc2)c2ccccc2)[C@H]2C[C@@H]2CCN(C(=O)OCC)S(=O)(=O)c2ccc(C)cc2)CC1)c1ccccc1`, the z-score was -3.37 (inactive). Same read-out and setting: in the case of `C=C(CCCC)/C(=C/C[C@H](OC(C)=O)c1cccc(OCCO)c1)c1cc(C(=O)OC)ccc1OC` it was -0.845 (inactive); in that of `C=CCNC(=O)[C@H]1[C@@H]2C(=O)O[C@@H](c3ccccc3)[C@@H](c3ccccc3)N2[C@@H](c2ccccc2OCCO)[C@]12C(=O)N(C(=O)OCCOC)c1ccccc12`, -4.39 (inactive); in that of `O=C1OCCC/C=C\[C@H]2OC34C=CCN(Cc5ccccc5)C(=O)[C@H]3N(CCCCCO)C(=O)[C@@H]4C12` (some centres undefined), 0.255 (inactive). With `CC(C)(C)OC(=O)CC[C@]1(C(=O)N2CCOCC2)N=C(c2ccc(OCCCO)cc2)O[C@H]1c1ccccc1CN=[N+]=[N-]`, the z-score was -0.569 (inactive). Same read-out and setting: in the case of `CCCC=C(CCC)[C@@H](NC(=O)c1ccco1)c1ccc(C(=O)OC)cc1` it was -3.84 (inactive); in that of `COC(=O)c1c(CC[C@@H](CO)NC(=O)N[C@@H](Cc2ccccc2)Cn2cc(-c3cncn3C)nn2)oc(C(C)=O)c1C(=O)OC`, -3.29 (inactive); in that of `COC(=O)[C@@]1(Cc2ccc(OC)cc2)[C@H]2c3cc(C(=O)N(C)C)n(Cc4ccsc4Br)c3C[C@H]2CN1C(=O)c1ccccc1`, -0.21 (inactive). In the case of `C=CCC(OC(C)=O)[C@@H]1[C@@H](N(Cc2ccc(-c3ccccc3)cc2)C(=O)c2ccc(-c3ccccc3)cc2)c2cc(OCCCO)ccc2N1C(=O)c1ccc2ccccc2n1` (some centres undefined), the z-score was 0.115 (inactive). As for `O=C1c2ccccc2[C@](Cc2ccccc2I)(C(=O)O)[C@H](c2ccc(CO)cc2)N1Cc1ccccc1`, the z-score was -2.39 (inactive).

Regarding `COCC(=C=CC[C@@H](O)c1cccc(OCCO)c1)C[C@@H](O)COCc1ccccc1`, the z-score was -0.825 (inactive). Still for that read-out and setting: in the case of `C[N+](C)(C)CCCCCCNC(=O)[C@@H]1C[C@@H]2C(=O)N[C@@H](Cc3ccccc3)C(=O)N2[C@@H]1c1ccc(O)cc1` it was -0.267 (inactive); in that of `COCCOC(=O)N1C(=O)[C@@]2(c3ccccc31)[C@H](c1ccc(OCCO)cc1)N1[C@H](c3ccccc3)[C@H](c3ccccc3)OC(=O)[C@H]1[C@@H]2C(=O)N1CCN(c2ncccn2)CC1`, -2 (inactive). With `COCCOC(=O)N1C(=O)[C@@]2(c3cc(C#CCCO)ccc31)[C@H](c1ccccc1OCCO)N1[C@H](c3ccccc3)[C@H](c3ccccc3)OC(=O)[C@H]1[C@@H]2C(=O)N1CCc2cc(OC)c(OC)cc2C1`, the z-score is -1.07 (inactive). Turning to `C=CCC(OC(C)=O)[C@@H]1[C@@H](N(Cc2cc3ccccc3o2)C(=O)Cc2ccc(OC)cc2)c2cc(OCCCO)ccc2N1C(=O)Cc1ccc(OC)cc1` (some centres undefined), the z-score is -1.17 (inactive). Take `CC(C)C[C@H]1NC(=O)[C@@]23C(=O)N[C@@H](Cc4ccccc4)C2[C@H](C)[C@@]2(C)O[C@H]2C3/C=C/C/C=C\CNC(=O)[C@@H]2CCCN2C1=O` (some centres undefined): the z-score was -0.264 (inactive). Take `COCCOC(=O)N1C(=O)[C@@]2(c3cc(C#CCC(C(=O)OC)C(=O)OC)ccc31)[C@H](c1ccc(OCCO)cc1)N1[C@H](c3ccccc3)[C@H](c3ccccc3)OC(=O)[C@H]1[C@@H]2C(=O)N1CCCCCCC1`: the z-score is -1.67 (inactive). With `COCC(=C=CC[C@@H](O)c1ccc(OCCO)cc1)C[C@@H](O)COCc1ccccc1`, the z-score was -0.959 (inactive).

Turning to `COC(=O)[C@@H]1N=C(c2ccc(OCCCO)cc2)O[C@@H]1c1ccccc1CN=[N+]=[N-]`, the z-score was -1.04 (inactive). Take `C=C(COC)C(=O)CC[C@@H](OC(C)=O)c1ccc(OCCO)cc1`: the z-score was -0.354 (inactive). `O=C(NCCO)C1=C[C@H](Oc2ccccc2I)[C@@H](O)[C@H](NCc2ccc(F)cc2)C1`: the z-score is -2.8 (inactive). In the case of `O=C1O[C@@H](c2ccccc2)[C@@H](c2ccccc2)N2[C@@H](c3ccc(OCCO)cc3)[C@]3(C(=O)Nc4ccc(C#CCCO)cc43)[C@@H](C(=O)Nc3nc4ccccc4s3)[C@H]12`, the z-score is -2.56 (inactive). In the case of `NCCCC[C@@H]1NC(=O)[C@H]2C[C@@H](C(=O)O)[C@@H](c3cccc(OCCO)c3)N2C1=O`, the z-score is 0.0458 (inactive). Consider `COCCOC(=O)N1C(=O)[C@@]2(c3cc(C#CCCO)ccc31)[C@H](C(=O)N1CCc3cc(OC)c(OC)cc3C1)[C@H]1C(=O)O[C@H](c3ccccc3)[C@H](c3ccccc3)N1[C@@H]2c1ccccc1OCCO`, for which the z-score was -1.84 (inactive). Turning to `COC(=O)[C@@]1(Cc2ccccc2)[C@@H]2[C@@H](CC(=O)[C@H]2CC(=O)C(=O)N(C)C)CN1C(=O)c1ccccc1`, the z-score is -0.0162 (inactive). As to `O=C1O[C@H](c2ccccc2)[C@H](c2ccccc2)N2[C@H]1[C@@H](C(=O)N1CCN(c3ncccn3)CC1)[C@]1(C(=O)Nc3ccccc31)[C@H]2c1ccc(O)cc1`, the z-score is -2.48 (inactive). Take `CCOC(=O)C1=CC[C@@H](c2ccccc2Cl)N(S(=O)(=O)c2ccc(C)cc2)[C@H]1c1cccc(OC)c1`: the z-score is -1.84 (inactive).
